Laboratory results reported in PubChem BioAssay (EPA / NIEHS).
“And” between values parts separate entries of the source, which are not always exact repeats. Equal values may be shown once. More than one record can exist for a structure, and the calls need not agree. The source made the active and inactive calls. The calls were made as follows: active = hit-call score of the fitted dose curve at least 0.9, where 1 is the maximum; inactive = score below 0.9.

test: CCTE_Shafer_MEA_dev_inter_network_spike_interval_mean: CCTE's Neural Network Formation Assay for Mean Inter-network Spike Interval, Shafer Lab (AID 2284047);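 as to AC50: potency for a decrease in mean inter-network spike interval below DMSO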
Protocol: CCTE_Shafer_MEA_dev assay is conducted using Axion Biosystems 48 well microelectrode array (MEA) plates and Maestro recording system. Each well of the MEA plate contains a grid of 16 microelectrodes embedded in the culture surface. Electrically active cells, such as neurons, can be cultured over the electrodes, and electrical activity in these cells can be recorded extracellularly. The spontaneous firing of neurons is captured from each electrode on a microsecond timescale providing both temporally and spatially precise data. […] The CCTE_Shafer_MEA_dev assay uses primary cultures of rat cortical neurons. Recordings are made on days post-plating 5, 7, 9 and 12. As these cultures mature over time, neural networks develop functional activity and form cohesive networks in which electrical activity can be highly coordinated. CCTE_Shafer_MEA_dev_inter_network_spike_interval_mean is 1 of 19 assay components of the CCTE_Shafer_MEA_dev assay. It measures the average time interval between network spikes (temporally-clustered groups of actional potential firing across multiple electrodes) as the average time between peaks of consecutive network spikes during a recording in a microelectrode array (MEA) using Axion Biosystems Maestro 768 channel amplifier with the AxIS adaptive spike detector. To collapse across multiple recordings made on days post-plating 5, 7, 9 and 12, the trapezoidal area-under-the-curve of the component is calculated.Data from the assay component CCTE_Shafer_MEA_dev_inter_network_spike_interval_mean was analyzed into 1 assay endpoint. This assay endpoint, CCTE_Shafer_MEA_dev_inter_network_spike_interval_mean, was analyzed in the negative analysis fitting direction relative to DMSO as the negative control and baseline of activity. Using a type of functional reporter, gain or loss-of-signal activity can be used to understand electrical activity.
On the day prior to culture, each well was coated thoroughly with 150 uL of 0.05% polyethyleneimine (PEI, Sigma Cat P3143) in 50 mM HEPES (Sigma Cat H7523) at a pH of 8. The plate was incubated at 37C for one hour. PEI was rinsed out with 500 uL of sterile water three times. Plates were stored at 4C until the day of culture. This culture was plated at a seeding density of 1.5 x 10^5 cells/well on a 48-well MEA plate, prepared as described above. Cells were administered via a 25 uL media/laminin ([…]; Sigma Cat L2020-1MG) drop directly onto the microelectrode array, as adding the cells with the laminin results in better attachment than pre-coating with laminin. After 2 hours, an additional 475 uL of cortical media was added and the cells returned to the incubator. Exposure starts at day 0 of plating and is continued over twelve days of network development until the experiment is terminated. Cells are fed with fresh medium on DIV 5 and 9, following the recordings on those days. The entire volume of media in the well is exchanged and any vehicle or compound treatment is renewed. Complete details are found in OP-NHEERL/ISTD/SBB/TJS/2015-03-r0 (available on request, email shafer.tim@epa.gov). Measurement of the electrical activity is non-invasive, and recordings can be made from the same plate over multiple different days of the culture. In cortical neurons, this allows for the measurement of extracellular action potentials over the period during which networks form in the MEA plate.

SMILES | outcome | AC50
NC(N)=Nc1nc(CSCCC(N)=NS(N)(=O)=O)cs1 | inactive | –
CN(C)C(=O)C(CCN1CCC(O)(c2ccc(Cl)cc2)CC1)(c1ccccc1)c1ccccc1 | inactive | 3 nM (active) and 2.62 µM (active)
CC[C@H](C)C(=O)O[C@H]1CCC=C2C=C[C@H](C)[C@H](CC[C@@H]3C[C@@H](O)CC(=O)O3)[C@H]21 | inactive | 696 nM (active)
Cc1c(O)cccc1C(=O)N[C@@H](CSc1ccccc1)[C@H](O)CN1C[C@H]2CCCC[C@H]2C[C@H]1C(=O)NC(C)(C)C | – | 1090 nM (active)
CC1(C)S[C@@H]2[C@H](NC(=O)[C@H](N)c3ccc(O)cc3)C(=O)N2[C@H]1C(=O)O | inactive | –
C[C@@H]1C[C@H]2[C@@H]3CCC4=CC(=O)C=C[C@]4(C)[C@@]3(F)[C@@H](O)C[C@]2(C)[C@@]1(O)C(=O)CO | inactive | –
CNCCC(Oc1ccc(C(F)(F)F)cc1)c1ccccc1 (configuration not stated) | – | 1400 nM (active)
C[C@H](CS)C(=O)N1CCC[C@H]1C(=O)O | inactive | –
CN(C)CCC(c1ccc(Cl)cc1)c1ccccn1 (configuration not stated) | inactive | –
c1ccc2cc3c4ccccc4c4ccccc4c3cc2c1 | inactive | –
CC(C)(C)NCC(O)c1cc(O)cc(O)c1 (configuration not stated) | inactive | –
c1cc2ccc3ccc4ccc5cccc6c(c1)c2c3c4c56 | inactive | –
[Cl-].[Cl-].[NH2-].[NH2-].[Pt+4] | inactive | –
CC1(C)S[C@@H]2[C@H](NC(=O)[C@H](N)c3ccccc3)C(=O)N2[C@H]1C(=O)O | inactive | –
COc1ccc2cc3[n+](cc2c1OC)CCc1cc2c(cc1-3)OCO2 | – | 236 nM (active)
